Data reported in PubChem BioAssay AID1159580 (chemical genetic matrix, 2015).
Where “and” joins values, the source holds several entries; their conditions need not be identical. Identical values can stand only once. Out of some 5,500 compounds screened, about 2,000 (36%) were called active. About 18% were inconclusive and are not listed. Rule as the data show it: active = normalized growth mostly below about 0.91 (no sharp cut-off); inconclusive = no clear call, values can overlap the other calls; inactive = mostly above about 0.92. The list shows a part of the results.

Experiment: chemical genetic growth profiling, strain panel (AID 1159580);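 also: tested at 20 µM; growth read once vehicle control cultures reached saturation at 30 °C; 1 = growth at the plate median or of vehicle wells; lower values mean less growth of the strain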
Conditions: growth OD
[1] = S. cerevisiae deletion strains, locus YAL013W, strain DEP1, stronger effect = lower value
[2] = S. cerevisiae deletion strains, locus YBR229C, strain ROT2, stronger effect = lower value
[3] = S. cerevisiae deletion strains, locus YDL101C, strain DUN1, stronger effect = lower value
[4] = S. cerevisiae deletion strains, locus YDL134C, strain PPH21, stronger effect = lower value
[5] = S. cerevisiae deletion strains, locus YDR150W, strain NUM1, stronger effect = lower value
[6] = S. cerevisiae deletion strains, locus YEL061C, strain CIN8, stronger effect = lower value
[7] = S. cerevisiae deletion strains, locus YGR078C, strain PAC10, stronger effect = lower value
[8] = S. cerevisiae deletion strains, locus YGR229C, strain SMI1, stronger effect = lower value
[9] = S. cerevisiae deletion strains, locus YHR030C, strain SLT2, stronger effect = lower value
[10] = S. cerevisiae deletion strains, locus YHR087W, strain rtc3, stronger effect = lower value
[11] = S. cerevisiae deletion strains, locus YJR043C, strain POL32, stronger effect = lower value
[12] = S. cerevisiae deletion strains, locus YJR075W, strain HOC1, stronger effect = lower value
[13] = S. cerevisiae deletion strains, locus YKL190W, strain CNB1, stronger effect = lower value
[14] = S. cerevisiae deletion strains, locus YLR039C, strain RIC1, stronger effect = lower value
[15] = S. cerevisiae deletion strains, locus YLR058C, strain SHM2 (second series), stronger effect = lower value
[16] = S. cerevisiae deletion strains, locus YLR085C, strain ARP6, stronger effect = lower value
[17] = S. cerevisiae deletion strains, locus YLR262C, strain YPT6, stronger effect = lower value
[18] = S. cerevisiae deletion strains, locus YML094W, strain GIM5, stronger effect = lower value
[19] = S. cerevisiae deletion strains, locus YMR219W, strain ESC1, stronger effect = lower value
[20] = S. cerevisiae deletion strains, locus YMR263W, strain SAP30, stronger effect = lower value
[21] = S. cerevisiae deletion strains, locus YNL128W, strain TEP1, stronger effect = lower value
[22] = S. cerevisiae deletion strains, locus YNL153C, strain GIM3, stronger effect = lower value
[23] = S. cerevisiae deletion strains, locus YNL298W, strain CLA4 (second series), stronger effect = lower value
[24] = S. cerevisiae deletion strains, locus YNL322C, strain KRE1, stronger effect = lower value
[25] = S. cerevisiae deletion strains, locus YNR030W, strain Alg12, stronger effect = lower value
[26] = S. cerevisiae deletion strains, locus YPL055C, strain LGE1, stronger effect = lower value
[27] = S. cerevisiae deletion strains, locus YPL241C, strain CIN2, stronger effect = lower value
[28] = S. cerevisiae deletion strains, locus YPR135W, strain CTF4, stronger effect = lower value
[29] = S. cerevisiae strains, strain wild type, stronger effect = lower value
[30] = S. cerevisiae deletion strains, locus YAR019C, strain CDC15, stronger effect = lower value
[31] = S. cerevisiae deletion strains, locus YBL105C, strain PKC1, stronger effect = lower value
[32] = S. cerevisiae deletion strains, locus YBR135W, strain CKS1, stronger effect = lower value
[33] = S. cerevisiae deletion strains, locus YBR136W, strain MEC1, stronger effect = lower value
[34] = S. cerevisiae deletion strains, locus YBR160W, strain CDC28, stronger effect = lower value
[35] = S. cerevisiae deletion strains, locus YDL017W, strain CDC7, stronger effect = lower value
[36] = S. cerevisiae deletion strains, locus YDL028C, strain MPS1, stronger effect = lower value
[37] = S. cerevisiae deletion strains, locus YDL108W, strain KIN28, stronger effect = lower value
[38] = S. cerevisiae deletion strains, locus YDL132W, strain cdc53, stronger effect = lower value
[39] = S. cerevisiae deletion strains, locus YDL214C, strain PRR2, stronger effect = lower value
[40] = S. cerevisiae deletion strains, locus YDR052C, strain DBF4, stronger effect = lower value
[41] = S. cerevisiae deletion strains, locus YDR054C, strain cdc34, stronger effect = lower value
[42] = S. cerevisiae deletion strains, locus YDR226W, strain ADK1, stronger effect = lower value
[43] = S. cerevisiae deletion strains, locus YDR477W, strain SNF1, stronger effect = lower value
[44] = S. cerevisiae deletion strains, locus YER123W, strain YCK3, stronger effect = lower value
[45] = S. cerevisiae deletion strains, locus YER133W, strain GLC7, stronger effect = lower value
[46] = S. cerevisiae deletion strains, locus YFL009W, strain cdc4, stronger effect = lower value
[47] = S. cerevisiae deletion strains, locus YFL029C, strain CAK1, stronger effect = lower value
[48] = S. cerevisiae deletion strains, locus YFR003C, strain YPI1, stronger effect = lower value
[49] = S. cerevisiae deletion strains, locus YFR019W, strain FAB1, stronger effect = lower value
[50] = S. cerevisiae deletion strains, locus YFR028C, strain CDC14, stronger effect = lower value
[51] = S. cerevisiae deletion strains, locus YGR040W, strain KSS1, stronger effect = lower value
[52] = S. cerevisiae deletion strains, locus YGR052W, strain FMP48, stronger effect = lower value
[53] = S. cerevisiae deletion strains, locus YGR092W, strain DBF2, stronger effect = lower value
[54] = S. cerevisiae deletion strains, locus YHR079C, strain IRE1, stronger effect = lower value
[55] = S. cerevisiae deletion strains, locus YHR082C, strain KSP1, stronger effect = lower value
[56] = S. cerevisiae deletion strains, locus YHR205W, strain SCH9, stronger effect = lower value
[57] = S. cerevisiae deletion strains, locus YIL147C, strain SLN1, stronger effect = lower value
[58] = S. cerevisiae deletion strains, locus YJL095W, strain BCK1, stronger effect = lower value
[59] = S. cerevisiae deletion strains, locus YJL128C, strain PBS2, stronger effect = lower value
[60] = S. cerevisiae deletion strains, locus YJL157C, strain FAR1, stronger effect = lower value
[61] = S. cerevisiae deletion strains, locus YJR016C, strain ILV3, stronger effect = lower value
[62] = S. cerevisiae deletion strains, locus YJR066W, strain TOR1 (second series), stronger effect = lower value
[63] = S. cerevisiae deletion strains, locus YJR066W, strain TOR1, stronger effect = lower value
[64] = S. cerevisiae deletion strains, locus YKL048C, strain ELM1, stronger effect = lower value
[65] = S. cerevisiae deletion strains, locus YKL067W, strain YNK1, stronger effect = lower value
[66] = S. cerevisiae deletion strains, locus YKL101W, strain HSL1, stronger effect = lower value
[67] = S. cerevisiae deletion strains, locus YKL193C, strain SDS22, stronger effect = lower value
[68] = S. cerevisiae deletion strains, locus YKL203C, strain TOR2, stronger effect = lower value
[69] = S. cerevisiae deletion strains, locus YLR113W, strain HOG1, stronger effect = lower value
[70] = S. cerevisiae deletion strains, locus YLR133W, strain CKI1, stronger effect = lower value
[71] = S. cerevisiae deletion strains, locus YLR403W, strain SFP1, stronger effect = lower value
[72] = S. cerevisiae deletion strains, locus YML070W, strain DAK1, stronger effect = lower value
[73] = S. cerevisiae deletion strains, locus YMR001C, strain CDC5, stronger effect = lower value
[74] = S. cerevisiae deletion strains, locus YMR205C, strain PFK2 (second series), stronger effect = lower value
[75] = S. cerevisiae deletion strains, locus YMR277W, strain FCP1, stronger effect = lower value
[76] = S. cerevisiae deletion strains, locus YNL006W, strain LST8, stronger effect = lower value
[77] = S. cerevisiae deletion strains, locus YNL020C, strain ARK1, stronger effect = lower value
[78] = S. cerevisiae deletion strains, locus YNL161W, strain CBK1, stronger effect = lower value
[79] = S. cerevisiae deletion strains, locus YNL183C, strain NPR1, stronger effect = lower value
[80] = S. cerevisiae deletion strains, locus YNL207W, strain RIO2, stronger effect = lower value
[81] = S. cerevisiae deletion strains, locus YNL222W, strain SSU72, stronger effect = lower value
[82] = S. cerevisiae deletion strains, locus YNL307C, strain MCK1 (second series), stronger effect = lower value
[83] = S. cerevisiae deletion strains, locus YOL078W, strain AVO1, stronger effect = lower value
[84] = S. cerevisiae deletion strains, locus YOL136C, strain PFK27, stronger effect = lower value
[85] = S. cerevisiae deletion strains, locus YOR061W, strain CKA2, stronger effect = lower value
[86] = S. cerevisiae deletion strains, locus YOR119C, strain RIO1, stronger effect = lower value
[87] = S. cerevisiae deletion strains, locus YOR231W, strain MKK1, stronger effect = lower value
[88] = S. cerevisiae deletion strains, locus YOR329C, strain SCD5, stronger effect = lower value
[89] = S. cerevisiae deletion strains, locus YPL031C, strain PHO85, stronger effect = lower value
[90] = S. cerevisiae deletion strains, locus YPL153C, strain RAD53, stronger effect = lower value
[91] = S. cerevisiae deletion strains, locus YPL204W, strain HRR25, stronger effect = lower value
[92] = S. cerevisiae deletion strains, locus YPL209C, strain IPL1, stronger effect = lower value
[93] = S. cerevisiae deletion strains, locus YPL256C, strain CLN2, stronger effect = lower value
[94] = S. cerevisiae deletion strains, locus YPR025C, strain CCL1, stronger effect = lower value
[95] = S. cerevisiae deletion strains, locus YPR106W, strain ISR1, stronger effect = lower value
[96] = S. cerevisiae deletion strains, locus YPR111W, strain DBF20, stronger effect = lower value
[97] = S. cerevisiae deletion strains, strain NNK1, stronger effect = lower value
[98] = S. cerevisiae deletion strains, strain TSCII, stronger effect = lower value

Measured: normalized growth

Cn1c2c(c3ccccc31)/C(=N\OC(=O)c1ccc(Cl)cc1Cl)CCC2
inactive: [1] 1.01 | [2] 1.03 | [3] 1.02 | [4] 1.02 | [5] 1.04 | [6] 0.957 | [7] 1.03 | [8] 1.02 | [9] 1.07 | [10] 0.986 | S. cerevisiae deletion strains, locus YJL187C, strain SWE1, stronger effect = lower value 1.01 | [11] 1.02 | [12] 1.01 | [13] 1.01 | [14] 1.01 | [15] 1.02 | [16] 0.977 | [17] 1.15 | [18] 1 | [19] 1 | [20] 0.986 | [21] 1.01 | [22] 1.04 | [23] 1.01 | [24] 1.01 | [25] 1.03 | [26] 0.982 | [27] 0.98 | [28] 1.11 | [29] 1.02

O=C(O/N=C1/CCCc2[nH]c3ccccc3c21)C1CCCCC1
inactive: [30] 0.972 | [31] 0.959 | [32] 0.964 | [33] 0.947 | [34] 0.962 | [35] 0.955 | [36] 0.962 | [3] 0.973 | [37] 0.931 | [38] 0.97 | [39] 0.881 | [40] 0.971 | [41] 0.951 | [42] 0.962 | [43] 0.905 | [44] 0.821 | [45] 0.888 | [46] 0.973 | [47] 0.966 | [48] 0.961 | [49] 0.918 | [50] 0.975 | [51] 0.856 | [52] 0.914 | [53] 0.845 | [9] 0.971 | [54] 0.963 | [55] 0.899 | [56] 0.873 | [57] 0.962 | [58] 0.942 | [59] 0.935 | [60] 0.884 | [61] 0.951 | [62] 0.902 | [63] 0.895 | [64] 0.925 | [65] 0.909 | [66] 0.878 | [67] 0.97 | [68] 0.931 | [69] 0.966 | [70] 0.9 | [71] 0.903 | [72] 0.846 | [73] 0.966 | [74] 0.895 | [75] 0.956 | [76] 0.992 | [77] 0.872 | [78] 0.963 | [79] 0.896 | [80] 0.959 | [81] 0.967 | [82] 0.911 | [83] 0.963 | [84] 0.857 | [85] 0.845 | [86] 0.948 | [87] 0.951 | [88] 0.972 | [89] 0.894 | [90] 0.887 | [91] 0.908 | [92] 0.965 | [93] 0.933 | [94] 0.961 | [95] 0.962 | [96] 0.969 | [97] 0.967 | [98] 0.967

O=C(O/N=C1/CCCc2[nH]c3ccccc3c21)c1ccc(Cl)cc1Cl
inactive: [30] 0.982 | [31] 0.984 | [32] 0.974 | [33] 0.975 | [34] 0.98 | [2] 0.97 | S. cerevisiae deletion strains, locus YCL061C, strain MRC1, stronger effect = lower value 0.923 | [35] 0.974 | [36] 0.972 | [3] 0.989 and 1 | [37] 0.972 | [38] 0.976 | [4] 0.968 | [39] 0.917 | [40] 0.985 | [41] 0.984 | [5] 0.943 | [42] 0.96 | [43] 0.91 | [6] 0.917 | [44] 0.917 | [45] 0.91 | [46] 0.971 | [47] 0.98 | [48] 0.973 | [49] 0.95 | [50] 0.977 | [51] 0.908 | [52] 0.897 | [7] 0.962 | [53] 0.982 | [8] 0.993 | [54] 0.988 | [55] 0.943 | [10] 0.982 | [56] 0.961 | [57] 0.976 | [58] 0.935 | [59] 0.921 | [60] 0.906 | [61] 0.964 | [11] 0.941 | [62] 0.876 | [63] 0.987 | [12] 0.895 | [64] 0.963 | [65] 0.946 | [66] 0.935 | [67] 0.969 | [68] 0.958 | [15] 0.971 | [70] 0.926 | [71] 0.931 | [72] 0.914 | [73] 0.977 | [74] 0.935 | [19] 1.01 | [75] 0.969 | [76] 0.983 | [77] 0.921 | [21] 0.972 | [22] 0.971 | [78] 0.971 | [79] 1 | [80] 0.976 | [81] 0.97 | [82] 0.937 | [24] 0.993 | [83] 0.971 | [84] 0.917 | [85] 0.935 | [86] 0.97 | [87] 0.939 | [88] 0.972 | [89] 0.9 | [90] 0.918 | [91] 0.912 | [92] 0.977 | [93] 0.882 | [94] 0.979 | [95] 0.979 | [96] 0.972 | [28] 0.681 | [97] 0.975 | [98] 0.972
active: [1] 0.906 | [9] 0.426 and 0.762 | [13] 0.807 | [14] 0.708 | [16] 0.55 | [69] 0.806 | [17] 0.776 | [18] 0.822 | [20] 0.893 | S. cerevisiae deletion strains, locus YMR307W, strain GAS1, stronger effect = lower value 0.461 | [23] 0.796 | [25] 0.754 | [26] 0.733 | [27] 0.843 | [29] 0.874
